Test results from ChEMBL document CHEMBL1961873, “Compounds: GSK PKIS; Assays: Nanosyn kinase panel” (2012).

Experiments:
[1] = molecular target: Tyrosine-protein kinase Fyn (Homo sapiens) (UniProt P06241); conditions: at 1 µM
[2] = molecular target: Tyrosine-protein kinase HCK (Homo sapiens) (UniProt P08631); conditions: at 0.1 µM
[3] = molecular target: Tyrosine-protein kinase HCK (Homo sapiens) (UniProt P08631); conditions: at 1 µM
[4] = molecular target: Insulin-like growth factor 1 receptor (Homo sapiens) (UniProt P08069); conditions: at 0.1 µM
Insulin-like growth factor 1 receptor (Homo sapiens), sequence (P08069 31-736 limits assumed): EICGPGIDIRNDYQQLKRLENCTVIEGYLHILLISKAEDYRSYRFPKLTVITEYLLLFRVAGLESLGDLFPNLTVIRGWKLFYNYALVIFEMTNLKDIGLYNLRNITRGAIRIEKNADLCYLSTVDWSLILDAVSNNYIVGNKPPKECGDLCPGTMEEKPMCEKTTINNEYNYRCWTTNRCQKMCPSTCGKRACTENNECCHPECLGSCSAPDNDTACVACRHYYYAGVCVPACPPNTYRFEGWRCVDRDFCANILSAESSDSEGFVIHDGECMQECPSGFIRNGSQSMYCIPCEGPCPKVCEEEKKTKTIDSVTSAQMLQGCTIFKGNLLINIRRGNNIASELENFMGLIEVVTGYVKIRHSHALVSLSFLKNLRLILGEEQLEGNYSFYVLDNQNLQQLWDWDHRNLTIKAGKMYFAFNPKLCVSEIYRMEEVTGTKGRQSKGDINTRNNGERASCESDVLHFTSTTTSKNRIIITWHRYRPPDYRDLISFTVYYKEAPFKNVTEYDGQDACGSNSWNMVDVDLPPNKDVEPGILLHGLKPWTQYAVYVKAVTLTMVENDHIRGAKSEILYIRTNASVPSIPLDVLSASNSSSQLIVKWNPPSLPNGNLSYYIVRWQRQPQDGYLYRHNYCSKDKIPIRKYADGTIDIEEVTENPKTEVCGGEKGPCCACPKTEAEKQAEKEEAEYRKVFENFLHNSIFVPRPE
Insulin-like growth factor 1 receptor (Homo sapiens), sequence (P08069 741-1367 limits assumed): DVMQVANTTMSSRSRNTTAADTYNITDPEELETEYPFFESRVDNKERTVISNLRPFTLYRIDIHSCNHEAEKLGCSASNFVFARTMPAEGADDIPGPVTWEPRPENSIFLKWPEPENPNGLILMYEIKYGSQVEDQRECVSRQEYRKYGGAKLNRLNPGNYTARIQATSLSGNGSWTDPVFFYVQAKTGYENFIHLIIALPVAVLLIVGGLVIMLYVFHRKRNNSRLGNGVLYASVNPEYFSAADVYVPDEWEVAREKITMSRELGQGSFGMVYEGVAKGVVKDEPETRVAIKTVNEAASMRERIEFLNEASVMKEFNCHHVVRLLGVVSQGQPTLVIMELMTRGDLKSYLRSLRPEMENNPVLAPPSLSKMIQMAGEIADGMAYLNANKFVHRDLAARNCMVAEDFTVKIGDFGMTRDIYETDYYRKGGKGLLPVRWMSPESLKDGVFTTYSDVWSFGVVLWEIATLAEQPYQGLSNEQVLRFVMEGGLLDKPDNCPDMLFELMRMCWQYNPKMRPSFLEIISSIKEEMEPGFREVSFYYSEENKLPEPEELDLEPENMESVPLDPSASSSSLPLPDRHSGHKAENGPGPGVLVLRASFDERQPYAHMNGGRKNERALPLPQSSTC

[5] = molecular target: Insulin-like growth factor 1 receptor (Homo sapiens) (UniProt P08069); conditions: at 1 µM
[6] = molecular target: Insulin receptor (Homo sapiens) (UniProt P06213); conditions: at 0.1 µM
Insulin receptor (Homo sapiens), sequence (P06213 28-758 limits assumed): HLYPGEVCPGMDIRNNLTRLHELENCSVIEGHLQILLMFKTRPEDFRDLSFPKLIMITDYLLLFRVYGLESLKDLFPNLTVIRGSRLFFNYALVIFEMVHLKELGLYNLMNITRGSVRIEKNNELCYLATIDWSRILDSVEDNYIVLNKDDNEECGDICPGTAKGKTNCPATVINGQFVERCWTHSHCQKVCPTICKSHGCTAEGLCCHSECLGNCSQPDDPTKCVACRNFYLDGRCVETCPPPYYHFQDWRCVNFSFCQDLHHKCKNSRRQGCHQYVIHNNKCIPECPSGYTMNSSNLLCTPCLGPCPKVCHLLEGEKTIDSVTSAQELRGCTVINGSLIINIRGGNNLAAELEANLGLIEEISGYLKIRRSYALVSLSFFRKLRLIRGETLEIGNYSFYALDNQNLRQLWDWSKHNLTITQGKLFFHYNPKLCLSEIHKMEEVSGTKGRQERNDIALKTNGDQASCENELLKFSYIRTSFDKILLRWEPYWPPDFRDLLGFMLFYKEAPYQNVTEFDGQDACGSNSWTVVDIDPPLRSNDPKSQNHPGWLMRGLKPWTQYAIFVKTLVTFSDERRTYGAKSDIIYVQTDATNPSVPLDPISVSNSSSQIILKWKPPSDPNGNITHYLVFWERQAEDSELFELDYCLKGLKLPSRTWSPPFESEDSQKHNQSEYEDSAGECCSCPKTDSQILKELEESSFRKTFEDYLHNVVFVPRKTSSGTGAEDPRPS
Insulin receptor (Homo sapiens), sequence (P06213 763-1382 limits assumed): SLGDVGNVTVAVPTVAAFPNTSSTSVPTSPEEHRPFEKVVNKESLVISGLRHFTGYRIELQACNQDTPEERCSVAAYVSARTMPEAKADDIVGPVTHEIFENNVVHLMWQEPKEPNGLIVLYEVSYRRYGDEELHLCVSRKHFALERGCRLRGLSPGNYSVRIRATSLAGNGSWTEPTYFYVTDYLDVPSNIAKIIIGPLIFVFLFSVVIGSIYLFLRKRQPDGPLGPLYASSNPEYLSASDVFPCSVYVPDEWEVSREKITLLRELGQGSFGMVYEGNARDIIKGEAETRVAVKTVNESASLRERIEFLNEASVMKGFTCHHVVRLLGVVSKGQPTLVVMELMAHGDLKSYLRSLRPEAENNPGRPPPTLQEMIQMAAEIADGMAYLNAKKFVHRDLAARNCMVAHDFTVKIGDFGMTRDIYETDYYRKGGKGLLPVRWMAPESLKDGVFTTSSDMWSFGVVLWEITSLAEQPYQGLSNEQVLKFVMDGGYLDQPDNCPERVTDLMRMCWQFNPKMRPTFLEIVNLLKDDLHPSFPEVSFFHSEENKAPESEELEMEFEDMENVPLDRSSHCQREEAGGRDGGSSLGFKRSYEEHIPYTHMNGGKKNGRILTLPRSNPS

[7] = molecular target: Insulin receptor (Homo sapiens) (UniProt P06213); conditions: at 1 µM
[8] = molecular target: Insulin receptor-related protein (Homo sapiens) (UniProt P14616); conditions: at 0.1 µM
Insulin receptor-related protein (Homo sapiens), sequence (P14616 27-742 limits assumed): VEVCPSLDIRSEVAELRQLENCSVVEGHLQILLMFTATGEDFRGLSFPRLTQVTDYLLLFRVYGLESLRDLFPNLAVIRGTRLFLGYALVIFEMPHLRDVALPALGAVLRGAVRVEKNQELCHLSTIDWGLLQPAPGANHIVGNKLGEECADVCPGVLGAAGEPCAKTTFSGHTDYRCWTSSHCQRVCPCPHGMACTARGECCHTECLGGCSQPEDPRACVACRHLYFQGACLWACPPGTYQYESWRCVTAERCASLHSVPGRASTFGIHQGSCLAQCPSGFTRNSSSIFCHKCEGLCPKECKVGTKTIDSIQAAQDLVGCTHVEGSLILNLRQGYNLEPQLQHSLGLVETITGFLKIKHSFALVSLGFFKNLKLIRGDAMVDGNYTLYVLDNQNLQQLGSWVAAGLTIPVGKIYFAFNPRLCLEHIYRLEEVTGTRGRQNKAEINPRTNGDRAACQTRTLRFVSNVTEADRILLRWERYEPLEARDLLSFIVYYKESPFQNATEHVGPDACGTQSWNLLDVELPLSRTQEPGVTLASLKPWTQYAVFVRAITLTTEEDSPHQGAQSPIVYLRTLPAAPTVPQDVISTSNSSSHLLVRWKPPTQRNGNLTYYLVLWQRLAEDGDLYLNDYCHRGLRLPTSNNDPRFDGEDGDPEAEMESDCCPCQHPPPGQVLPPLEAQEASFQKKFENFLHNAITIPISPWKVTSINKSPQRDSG
Insulin receptor-related protein (Homo sapiens), sequence (P14616 747-1297 limits assumed): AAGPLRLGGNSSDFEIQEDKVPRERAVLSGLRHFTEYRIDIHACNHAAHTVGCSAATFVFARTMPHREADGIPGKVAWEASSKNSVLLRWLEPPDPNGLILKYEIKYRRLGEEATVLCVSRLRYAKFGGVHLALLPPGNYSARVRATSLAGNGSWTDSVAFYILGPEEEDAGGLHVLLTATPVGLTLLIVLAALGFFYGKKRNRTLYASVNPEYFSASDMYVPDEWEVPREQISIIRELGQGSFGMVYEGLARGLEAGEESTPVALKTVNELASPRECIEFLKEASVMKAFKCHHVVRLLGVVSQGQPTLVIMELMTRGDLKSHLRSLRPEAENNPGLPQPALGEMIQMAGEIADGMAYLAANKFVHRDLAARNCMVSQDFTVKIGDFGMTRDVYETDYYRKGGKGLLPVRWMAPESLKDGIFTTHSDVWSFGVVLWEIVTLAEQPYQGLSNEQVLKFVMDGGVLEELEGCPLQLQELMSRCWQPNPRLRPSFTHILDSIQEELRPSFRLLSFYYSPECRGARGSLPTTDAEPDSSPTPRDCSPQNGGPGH

[9] = molecular target: Insulin receptor-related protein (Homo sapiens) (UniProt P14616); conditions: at 1 µM
[10] = molecular target: T1, Tyrosine-protein kinase ITK/TSK (Homo sapiens) (UniProt Q08881); conditions: at 0.1 µM;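 further: mean percent inhibition of ITK from the GSK PKIS screen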
T1 sequence (whole entry): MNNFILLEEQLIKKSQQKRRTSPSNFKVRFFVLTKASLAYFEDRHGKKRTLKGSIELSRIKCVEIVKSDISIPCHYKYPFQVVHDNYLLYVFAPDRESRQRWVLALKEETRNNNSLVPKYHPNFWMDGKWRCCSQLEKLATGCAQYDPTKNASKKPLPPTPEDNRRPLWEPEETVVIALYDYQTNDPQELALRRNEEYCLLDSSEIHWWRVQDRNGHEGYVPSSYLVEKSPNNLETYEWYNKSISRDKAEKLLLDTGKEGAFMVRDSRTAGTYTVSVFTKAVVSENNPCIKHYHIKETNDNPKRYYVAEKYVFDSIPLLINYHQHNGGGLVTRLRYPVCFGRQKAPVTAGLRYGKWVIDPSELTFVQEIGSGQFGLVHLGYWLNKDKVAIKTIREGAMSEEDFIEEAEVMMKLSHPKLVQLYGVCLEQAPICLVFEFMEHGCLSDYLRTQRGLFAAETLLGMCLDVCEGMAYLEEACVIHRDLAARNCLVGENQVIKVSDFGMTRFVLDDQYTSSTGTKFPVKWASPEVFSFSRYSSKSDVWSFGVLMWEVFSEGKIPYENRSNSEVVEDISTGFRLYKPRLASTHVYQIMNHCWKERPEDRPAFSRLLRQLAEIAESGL

Tyrosine-protein kinase HCK (Homo sapiens), sequence (P08631 2-526 limits assumed): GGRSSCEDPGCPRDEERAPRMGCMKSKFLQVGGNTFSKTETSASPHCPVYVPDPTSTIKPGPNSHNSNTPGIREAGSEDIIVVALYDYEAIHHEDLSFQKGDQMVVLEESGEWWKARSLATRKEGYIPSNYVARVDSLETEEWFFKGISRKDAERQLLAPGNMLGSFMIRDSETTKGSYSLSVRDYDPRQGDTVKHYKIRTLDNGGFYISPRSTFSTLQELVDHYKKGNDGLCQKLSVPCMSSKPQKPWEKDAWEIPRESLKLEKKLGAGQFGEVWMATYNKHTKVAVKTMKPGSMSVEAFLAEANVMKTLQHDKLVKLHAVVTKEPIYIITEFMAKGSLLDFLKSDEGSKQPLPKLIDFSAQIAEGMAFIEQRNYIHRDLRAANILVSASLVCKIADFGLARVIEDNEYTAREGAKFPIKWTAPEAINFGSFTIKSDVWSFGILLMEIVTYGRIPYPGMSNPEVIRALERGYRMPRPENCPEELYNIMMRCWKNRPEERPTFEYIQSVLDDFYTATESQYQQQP
Tyrosine-protein kinase Fyn (Homo sapiens), sequence (P06241 2-537 limits assumed): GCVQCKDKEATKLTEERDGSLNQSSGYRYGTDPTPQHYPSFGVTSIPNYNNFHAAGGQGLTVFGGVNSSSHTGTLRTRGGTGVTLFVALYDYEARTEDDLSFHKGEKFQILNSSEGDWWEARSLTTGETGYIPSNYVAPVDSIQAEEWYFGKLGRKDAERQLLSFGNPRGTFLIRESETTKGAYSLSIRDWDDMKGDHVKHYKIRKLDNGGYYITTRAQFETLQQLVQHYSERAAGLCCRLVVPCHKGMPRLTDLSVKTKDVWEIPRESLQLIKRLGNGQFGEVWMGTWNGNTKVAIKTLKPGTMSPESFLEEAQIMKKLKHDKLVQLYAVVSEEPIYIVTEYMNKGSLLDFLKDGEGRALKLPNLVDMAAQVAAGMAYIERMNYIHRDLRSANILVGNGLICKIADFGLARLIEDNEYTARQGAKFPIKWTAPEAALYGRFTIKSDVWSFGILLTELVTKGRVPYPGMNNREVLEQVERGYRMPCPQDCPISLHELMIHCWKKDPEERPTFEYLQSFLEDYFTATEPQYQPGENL

SMILES | inhibition [1] [%] | inhibition [2] [%] | inhibition [3] [%] | inhibition [4] [%] | inhibition [5] [%] | inhibition [6] [%] | inhibition [7] [%] | inhibition [8] [%] | inhibition [9] [%] | inhibition [10] [%]
CC(=O)Nc1cccc(C#Cc2cncnc2Nc2ccc(OCc3cccc(F)c3)c(Cl)c2)n1 | 2.69 | -0.02 | 2.4 | -4.35 | -3.59 | -4.01 | -3.08 | -1.19 | 0 | -0.1
CS(=O)(=O)CCNCc1ccc(-c2ccc3ncnc(Nc4ccc(OCc5ccccc5)c(Cl)c4)c3c2)o1 | 9.03 | 1.16 | 5.85 | 5.19 | -0.77 | 1.79 | 1.45 | -1.48 | -1.47 | -0.01
Cc1cccc(-c2n[nH]cc2-c2ccc3ncccc3n2)n1 | 6.38 | 0.57 | 5.58 | 1.27 | -0.01 | -0.03 | 2.58 | -0.57 | -0.38 | 0.38
COC(=O)Nc1nc2cc(Oc3cccc(NC(=O)Nc4cc(C(F)(F)F)ccc4F)c3)ccc2[nH]1 | 7.79 | 1.11 | 7.7 | -1.77 | -0.89 | 2.67 | 2.78 | -1.56 | -0.86 | 0.34
Fc1cccc(COc2ccc(Nc3ncnc4sc(-c5cccs5)cc34)cc2Cl)c1 | 5.19 | 1.68 | 3.8 | 0.38 | 0.6 | 4.85 | 3.43 | -1.46 | -0.83 | 0.84
CCN1CCC(CC(=O)Nc2n[nH]c3nc(-c4cccs4)c(Br)cc23)CC1 | -1.4 | -0.44 | 0.93 | -1.09 | 1.31 | -0.61 | -1.43 | -2.33 | 0.01 | -0.21
COc1ccc(COc2ccc(Cc3cnc(N)nc3N)cc2OC)cc1 | 1.28 | 3.28 | 3.12 | -2.27 | -0.91 | 0.54 | -1 | 0.04 | -0.57 | 1.47
COc1cc2ncn(-c3cc(O[C@@H](C)c4ccccc4Cl)c(C(N)=O)s3)c2cc1OC | 27.5 | 10.8 | 43.3 | -0.08 | 2.3 | 1.26 | 3.04 | 3.27 | 3.99 | 0.13
CC1=C(C(=O)Nc2ccc3[nH]ncc3c2)C(c2ccc3ccccc3c2)CC(=O)N1 (stereo not given) | 1.8 | 4.76 | 17.9 | 4 | 6.6 | 4.67 | 4.45 | 0.94 | 1.74 | 2.6
NC(=O)c1ccc(-c2nc(-c3ccccn3)c(-c3ccc4c(c3)OCO4)[nH]2)cc1 | 8.01 | 3.56 | 4.66 | 1.18 | 2.2 | 3.26 | 5.06 | 3.02 | -0.59 | 1.2
CCn1c(-c2nonc2N)nc2c(C#CC(C)(C)O)nc(OC[C@@H](N)c3ccccc3)cc21 | 2.07 | 5.84 | 11.9 | 1.67 | 1.05 | -0.22 | -0.5 | 0.45 | 1.06 | 0.21
COc1ccc(-c2nn3ncccc3c2-c2ccnc(Nc3ccc(Cl)c(C(F)(F)F)c3)n2)cc1 | 6.37 | 1.57 | 4.58 | 0.1 | -0.08 | 3.14 | 2.37 | -1.6 | 1.11 | 0.94
O=C1NC(=O)C(c2cccc(Cl)c2)=C1Nc1ccc(O)c(Cl)c1 | 2.24 | 1.14 | 3.34 | -1.68 | 2.43 | 4.11 | 6.7 | 1.1 | 0.03 | 0.25
CCn1c(-c2nonc2N)nc2cnc(Oc3cccc(NC(=O)c4ccc(OCCN5CCOCC5)cc4)c3)cc21 | 5.35 | 6.47 | 4.67 | -0.59 | 1.49 | 5.62 | 7.3 | 1.29 | 0.16 | 0.81
COc1ccc(-c2coc3ncnc(N)c23)cc1 | 2.02 | 5.63 | 8.51 | 1.64 | 2.38 | 5.22 | 6.33 | 1.82 | 1.27 | 1.41
COc1cc(C=NNc2ncnc3c2cnn3-c2ccccc2)ccc1O | 47.5 | 8.92 | 41.6 | 1.72 | 3.81 | 3.42 | 2.58 | 3.25 | 2.41 | 1.47
N#Cc1c(NC(=O)c2cccc3ccccc23)sc2c1CCCC2 | 4.04 | 4.79 | 6.4 | 1.59 | 2.51 | 5.97 | 6.62 | 0.81 | 1.11 | 1.77

SMILES | inhibition [1] [%] | inhibition [2] [%] | inhibition [3] [%] | inhibition [4] [%] | inhibition [5] [%] | inhibition [6] [%] | inhibition [7] [%] | inhibition [8] [%] | inhibition [9] [%] | inhibition [10] [%]
CCn1c(-c2nonc2N)nc2c(N3CCCC3)nccc21 | 0.7 | -0.01 | 2.43 | 0.23 | 2.72 | 1.98 | -1.23 | -2.24 | -0.91 | 0.23
CCCN1CCC(Oc2cc(Nc3nc(Nc4cccc(F)c4C(N)=O)c4cc[nH]c4n3)c(OC)cc2Cl)CC1 | 3.01 | 4.1 | 7.31 | 57.2 | 91.8 | 64 | 88 | 4.74 | 37.6 | 0.65
COc1ccc(-c2ccncc2)cc1C(N)=O | 3.66 | 6.67 | 9.92 | 3.69 | 4.13 | 9.09 | 6.94 | 2.71 | 2.24 | 1.95
COc1ccc2cc(-c3c(-c4ccncc4)nc(-c4ccc([S+](C)[O-])cc4)n3C)ccc2c1 (stereo not given) | 2.67 | 4.09 | 6.94 | 1.13 | 0.1 | -0.81 | 3.26 | 1.09 | 1.11 | 1.06
O=C1NC(=O)C(c2ccc(Cl)cc2)=C1Nc1ccc(Cl)c(C(=O)O)c1 | 0.57 | 0.67 | 3.62 | 0.06 | -0.55 | 2.24 | 2.54 | -0.43 | -1.7 | -0.06
Fc1cccc(COc2ccc(Nc3ncnc4cc(-c5ccc[nH]5)sc34)cc2Cl)c1 | 4.86 | 3.68 | 9.04 | -6.59 | -4.84 | 5.37 | 6 | -0.19 | 0.95 | -2.3
CN1CCC(C(=O)Nc2n[nH]c3nnc(-c4ccccc4)cc23)CC1 | 3.89 | 3.42 | 7.61 | 3.98 | 4.17 | 7.76 | 4.86 | 1.63 | 2.13 | 1.35
COc1cc(C)c(NC(=O)CN(C)C)cc1Nc1nc(Nc2cccc(F)c2C(N)=O)c2cc[nH]c2n1 | 2.42 | 4.13 | 3.71 | 93.6 | 95.5 | 99.9 | 99.9 | 90.8 | 97.7 | 1.36
Nc1ncnc2occ(-c3ccc(NC(=O)Nc4cc(C(F)(F)F)cc(C(F)(F)F)c4)cc3)c12 | 10.3 | 6.07 | 27.1 | 1.24 | 7.12 | -4.81 | 6.05 | 5.56 | 2.23 | 1.65
CCn1c(-c2nonc2N)nc2ccncc21 | -0.65 | 3.79 | 3.12 | -0.2 | 1.25 | 3.48 | 5.38 | -0.17 | -0.42 | 0.26
COc1ccccc1Nc1ncc(-c2ccccc2)o1 | 8.38 | 9.81 | 13.3 | -0.7 | 1.64 | 1.17 | 3.48 | 3.09 | 3.73 | 0.73
Cc1nnc(-c2ccc(C)c(-c3ccc(C(=O)Nc4cccc(C#N)c4)cc3)c2)o1 | 3.47 | 4.32 | 5.14 | 1.24 | 0.79 | 4.34 | 3.89 | -0.6 | 1.65 | 0.98
CCCN1CCC=C(c2ccc(Nc3nc(Nc4ccccc4C(N)=O)c4cc[nH]c4n3)c(C)c2)C1 | 7.24 | 7.82 | 16.3 | 97.6 | 99.2 | 84 | 90.1 | 23.2 | 70.8 | 1.99
CNC(=O)c1cncc(/C=C/c2c(Cl)cccc2Cl)c1 | 15.1 | 11.6 | 44.9 | -8.06 | -3 | 3.59 | 2.79 | 2.44 | 2.34 | -1.98
COc1cc2ncn(-c3cc(O[C@H](C)c4ccccc4Cl)c(C(N)=O)s3)c2cc1OC | 8.81 | 11.7 | 51.8 | 2.5 | 3.13 | 2.07 | 4.73 | 1.49 | 2.98 | 2.64
CCc1cccc(NC(=O)Nc2ccc(Oc3ccc4nc(NC(=O)OC)[nH]c4c3)cc2)c1 | 4.72 | 4.76 | 7.28 | 5.04 | 2.45 | -2.61 | 0.47 | 2.05 | 3.39 | 0.3
